# Laboratory results from PubChem BioAssay (NCATS).
# Values joined by “and” are separate entries in the source; they are usually repeats but may differ in a detail not shown here. Identical values can stand only once. Inconclusive results are not listed. Active and inactive are the calls of the source. Calls come from the whole dose curve; as a rule, active = well fitted curve in the direction sought with a large enough effect; inconclusive = small, poorly fitted or top-dose-only effect, or another doubt; inactive = no such curve, though single readings can be large; an effect the other way counts as inactive or inconclusive.
# Tests used:
# [1] = biological target: Cellular tumor antigen p53 (Homo sapiens) (UniProt P04637); assay: Primary qHTS for small molecule compounds that upregulate eGFP-tagged delta133p53alpha (in N-terminal) cells. (AID 2060322); settings: NCI-H358 eGFP-delta133p53alpha fluorescence, 24 h; activation: stronger effect = higher value; note: nearly all actives have a fitted effect of over 75% in size; note: potency is the fitted concentration of half-maximal effect;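 for activation: series mostly up to about 56 µM; 0% = DMSO vehicle and 100% = reference activator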
# Cellular tumor antigen p53 (Homo sapiens), sequence (P04637 whole entry, looked up): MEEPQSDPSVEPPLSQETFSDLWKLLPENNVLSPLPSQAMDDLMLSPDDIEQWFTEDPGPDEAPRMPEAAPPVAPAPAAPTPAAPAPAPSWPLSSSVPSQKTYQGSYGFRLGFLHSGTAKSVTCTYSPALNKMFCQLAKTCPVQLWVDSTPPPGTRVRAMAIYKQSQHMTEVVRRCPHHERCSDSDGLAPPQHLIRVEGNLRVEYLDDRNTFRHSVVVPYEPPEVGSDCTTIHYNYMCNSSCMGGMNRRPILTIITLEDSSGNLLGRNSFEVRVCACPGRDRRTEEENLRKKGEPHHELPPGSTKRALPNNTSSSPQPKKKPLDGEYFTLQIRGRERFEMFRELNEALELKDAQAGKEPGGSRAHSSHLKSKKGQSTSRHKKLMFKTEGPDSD
# Outline: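 NCI-H358 cells pre-induced 24 h with 10 ng/ml doxycycline to express N-terminal eGFP-delta133p53alpha, then dosed 24 h at 37C without doxycycline; fixed, Hoechst-stained, GFP intensity by laser scanning cytometry, normalized to DMSO (0%) and 57.5 uM 5-azacytidine (100%).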
# [2] = biological target: Aldehyde dehydrogenase, mitochondrial (Homo sapiens) (UniProt P05091); assay: qHTS for Inhibitors of the Aldehyde Dehydrogenase Family (ALDH2) Primary screen (AID 2061308);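 note: plate controls were vehicle for no effect and reference inhibitor for full effect; nearly all actives have a fitted effect of over 55% in size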
# [3] = biological target: Retinaldehyde dehydrogenase 3 (Homo sapiens) (UniProt P47895); assay: qHTS for Inhibitors of the Aldehyde Dehydrogenase Family (ALDH1A3) Primary screen (AID 2061315);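 note: plate controls were DMSO vehicle for no effect and reference inhibitor for full effect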
# [4] = BET inhibitor-based combinations targeting novel dependencies in MECOM-rearranged (r) AML: OCI-AML3 cell line (AID 2202232); settings: Potency: OCI-AML3 viability; note: nearly all actives have a fitted effect of over 35% in size; note: potency is the fitted concentration of half-maximal effect
# Outline: (§1)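 A 48 hr incubation preceded viability reading by CellTiter-Glo, with 15 min room-temperature development. Dose series had 11 points; normalization used DMSO and empty wells; AUC was computed and mean-centered per line as Z-AUC.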
# [5] = BET inhibitor-based combinations targeting novel dependencies in MECOM-rearranged (r) AML: MV-4-11 cell line (AID 2202233); note: nearly all actives have a fitted effect of over 45% in size; note: potency is the fitted concentration of half-maximal effect
# Outline: (§2)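 Each compound is tested in an 11-point concentration series against 500 seeded cells/well for 48 hr. The luminescent viability signal is normalized to DMSO and blank wells, then reduced to AUC and a cell-line-centred Z-AUC.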
# [6] = BET inhibitor-based combinations targeting novel dependencies in MECOM-rearranged (r) AML: HNT-34 cell line (AID 2202234); note: nearly all actives have a fitted effect of over 35% in size; note: potency is the fitted concentration of half-maximal effect
# Outline: as §2
# [7] = BET inhibitor-based combinations targeting novel dependencies in MECOM-rearranged (r) AML: UCSD-AML1 cell line (AID 2202235); note: nearly all actives have a fitted effect of over 40% in size; note: potency is the fitted concentration of half-maximal effect
# Outline: as §2
# [8] = BET inhibitor-based combinations targeting novel dependencies in MECOM-rearranged (r) AML: AML-191 cell line (AID 2202236; note: nearly all actives have a fitted effect of over 35% in size; note: potency is the fitted concentration of half-maximal effect)
# Outline: as §1
# [9] = BET inhibitor-based combinations targeting novel dependencies in MECOM-rearranged (r) AML: AML-194 cell line (AID 2202237; note: nearly all actives have a fitted effect of over 40% in size; note: potency is the fitted concentration of half-maximal effect)
# Outline: as §1
# [10] = BET inhibitor-based combinations targeting novel dependencies in MECOM-rearranged (r) AML: SET-2 cell line (AID 2202231); settings: SET-2 AML cells viability, CellTiter-Glo luminescence, 48 h; viability: stronger effect = lower value, concentration not given here; note: nearly all actives have a fitted effect of over 35% in size; note: potency is the fitted concentration of half-maximal effect;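 for viability: plate controls were DMSO treated cells for no effect and wells without cells for full effect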
# Outline: as §1
SMILES,Potency [1],Potency [2],Potency [3],Potency [4],Potency [5],Potency [6],Potency [7],activation [1],Potency [8],Potency [9],viability [10],"activity change, negative = inhibition [2]","activity change, negative = inhibition [3]",Potency [10]
COc1cc(N2CCC(N3CCN(C)CC3)CC2)ccc1Nc1ncc(Cl)c(Nc2ccccc2P(C)(C)=O)n1,3.01 µM (active),inactive,inactive,0.742 µM (active),0.0186 µM (active),0.934 µM (active),0.742 µM (active),–,–,–,–,–,–,–
O=C(Nc1ccc(OC(F)(F)F)cc1)c1sccc1NCc1ccnc2ccccc12,–,inactive,inactive,5.25 µM (active),6.61 µM (active),10.5 µM (active),5.9 µM (active),27.4% (inactive),8.33 µM (active),5.9 µM (active),–,–,–,–
O=c1[nH]c(-c2ccc(C(F)(F)F)cc2)nc2c1CSCC2,–,inactive,inactive,–,–,inactive,inactive,25.7% (inactive) and -15.7% (inactive),–,inactive,95.3% (inactive),–,–,–
Fc1ccc(-c2nc(-c3ccccc3F)[nH]c2-c2ccncc2)cc1,–,inactive,inactive,inactive,inactive,inactive,4.17 µM (active),17% (inactive),inactive,–,–,–,–,–
Clc1ccc(Nc2nnc(Cc3ccncc3)c3ccccc23)cc1,–,inactive,inactive,–,–,inactive,–,-10.3% (inactive) and 9.21% (inactive) and -17% (inactive),inactive,inactive,91.3% (inactive),–,–,–
CC1=C[C@@H]2[C@@H]([C@@H](O)C[C@@]3(C)[C@H]2C[C@@H](C)[C@]3(O)C(=O)CO)[C@@]2(C)Cc3cnn(-c4ccccc4)c3C=C12,–,inactive,inactive,18.6 µM (active),18.6 µM (active),18.6 µM (active),–,-34.9% (inactive),–,–,–,–,–,–
Cc1cncc2cccc(S(=O)(=O)N3CCCN(C(=O)CN)C[C@@H]3C)c12,–,inactive,inactive,–,–,–,4.17 µM (active),-16.4% (inactive) and -8.59% (inactive),–,–,91.2% (inactive),–,–,–
CCC(C)n1ncn(-c2ccc(N3CCN(c4ccc(OC[C@H]5CO[C@](Cn6cncn6)(c6ccc(Cl)cc6Cl)O5)cc4)CC3)cc2)c1=O (some centres not stated),–,inactive,inactive,–,–,inactive,inactive,10% (inactive) and -7.18% (inactive) and -11.6% (inactive),7.23 µM (active),inactive,101% (inactive),–,–,–
Nc1nc(Nc2ccc(S(N)(=O)=O)cc2)nn1C(=O)c1c(F)cccc1F,24.3 µM (active) and 9.53 µM (active),inactive,inactive,2.95 µM (active),1.66 µM (active),2.95 µM (active),2.09 µM (active),–,2.35 µM (active),3.72 µM (active),–,–,–,–
CCn1nc(C2CCN(C(=O)CCO)CC2)nc1-c1cnc(N)c(-c2nnc(C(C)(C)C)o2)n1,–,inactive,inactive,1.18 µM (active),5.9 µM (active),16.6 µM (active),5.9 µM (active),6.33% (inactive),–,–,–,–,–,–
O=C(C1CC1)N1CC[C@@H](Cc2n[nH]c(=O)n2-c2ccc(-c3ccc4occc4c3)cc2)C1,–,inactive,inactive,–,–,–,inactive,-2.33% (inactive) and -15.1% (inactive),inactive,inactive,95.8% (inactive),–,–,–
COc1ccc(Cl)c(Nc2ncnc3cc(OCC4CCN(C)CC4)c(OC)cc23)c1,6.01 µM (active),inactive,inactive,29.5 µM (active),5.9 µM (active),0.742 µM (active),inactive,–,23.5 µM (active),–,–,–,–,–
COc1cc2c(Oc3ccc4[nH]c(C)cc4c3F)ncnc2cc1OCCCN1CCCC1,24.3 µM (active) and 23.9 µM (active),inactive,inactive,13.2 µM (active),18.6 µM (active),11.8 µM (active),16.6 µM (active),–,20.9 µM (active),10.5 µM (active),–,–,–,–
Cc1cc(Nc2cc(N3CCN(C)CC3)nc(Sc3ccc(NC(=O)C4CC4)cc3)n2)n[nH]1,–,inactive,inactive,0.662 µM (active),0.132 µM (active),0.235 µM (active),4.68 µM (active),60.2% (inactive),0.662 µM (active),0.934 µM (active),–,–,–,–
CC(C)(O)c1cc2nc(-c3cnc(N)nc3)nc(N3CCOCC3)c2s1,–,inactive,inactive,1.32 µM (active),1.32 µM (active),1.86 µM (active),0.332 µM (active),18.8% (inactive),–,–,–,–,–,–
CCc1cc2c(cc1N1CCC(N3CCOCC3)CC1)C(C)(C)c1[nH]c3cc(C#N)ccc3c1C2=O,–,inactive,inactive,–,–,–,inactive,46.2% (inactive),–,–,88.5% (inactive),–,–,–
Clc1ccc(C2(c3ccc(-c4cn[nH]c4)cc3)CCNCC2)cc1,–,inactive,inactive,18.6 µM (active),4.17 µM (active),5.25 µM (active),18.6 µM (active),-10.3% (inactive) and 1.79% (inactive),18.6 µM (active),20.9 µM (active),–,–,–,–
Cc1nn(Cc2ccccc2Cl)c(C)c1CN(C)CC(O)COc1ccc(Cl)cc1 (configuration not stated),–,inactive,inactive,16.6 µM (active),20.9 µM (active),20.9 µM (active),inactive,32.2% (inactive),23.5 µM (active),–,–,–,–,–

SMILES,Potency [1],Potency [2],Potency [3],Potency [4],Potency [5],Potency [6],Potency [7],activation [1],Potency [8],Potency [9],viability [10],"activity change, negative = inhibition [2]","activity change, negative = inhibition [3]",Potency [10]
Cc1cc2c(F)c(Oc3ncnn4cc(OCC(C)OC(=O)C(C)N)c(C)c34)ccc2[nH]1 (configuration not stated),–,inactive,inactive,11.8 µM (active),11.8 µM (active),–,–,-1.79% (inactive),–,–,–,–,–,–
COc1cc2c(NC3CCN(C(C)C)CC3)nc(C3CCCCC3)nc2cc1OCCCN1CCCC1,–,inactive,inactive,18.6 µM (active),8.33 µM (active),11.8 µM (active),11.8 µM (active),27.1% (inactive) and 25.7% (inactive),20.9 µM (active),14.8 µM (active),–,–,–,–
Cc1c(C)n(Cc2ccc(-c3ccccc3C(=O)O)cc2)c2ccc(C(=O)N[C@@H](C)c3ccc([N+](=O)[O-])cc3)cc12,–,inactive,inactive,–,–,–,inactive,21.3% (inactive) and -1.79% (inactive),inactive,inactive,111% (inactive),–,–,–
Cc1cccc(-c2[nH]c(CNc3ccccc3F)nc2-c2ccc3ncnn3c2)n1,–,inactive,inactive,–,–,–,inactive,-27.7% (inactive),inactive,inactive,100% (inactive),–,–,–
Cc1cnc(Nc2ccc(F)cc2Cl)nc1-c1c[nH]c(C(=O)N[C@H](CO)c2cccc(Cl)c2)c1,–,inactive,inactive,4.68 µM (active),20.9 µM (active),18.6 µM (active),20.9 µM (active),12% (inactive) and 13.4% (inactive),16.6 µM (active),18.6 µM (active),–,–,–,–
Cc1ccccc1C(C(=O)NC1CCCCC1)N(C(=O)CNc1ccc(C#N)cc1)c1cccc(F)c1 (configuration not stated),–,inactive,inactive,inactive,inactive,inactive,inactive,17.1% (inactive) and 3.57% (inactive),inactive,inactive,–,–,–,–
Nc1ncnc2c1c(COc1cccc(Cl)c1)nn2C1CCOCC1,–,inactive,inactive,–,–,–,inactive,15.2% (inactive),inactive,–,99.8% (inactive),–,–,–
CC1=C(C(=O)Nc2cc3cn[nH]c3cc2F)C(c2ccc(Cl)cc2F)N=C(c2ccnc(Cl)c2)N1 (configuration not stated),–,inactive,inactive,16.6 µM (active),5.9 µM (active),–,–,-24.2% (inactive) and 5.36% (inactive),–,–,–,–,–,–
C[C@H](c1ccc(F)cc1CCCC(=O)O)N(c1cc(F)ccc1F)S(=O)(=O)c1ccc(Cl)cc1,–,inactive,inactive,–,–,–,inactive,-2.61% (inactive) and 2.68% (inactive),–,inactive,113% (inactive),–,–,–
COc1ccc2c(c1)CC[C@@H](CN(C)CC(=O)O)[C@H]2c1ccccc1,–,inactive,inactive,–,–,–,inactive,-11.9% (inactive),inactive,inactive,116% (inactive),–,–,–
CN(C)c1ccc(C2Nc3ccc4ccccc4c3C3=C2C(=O)CC(C)(C)C3)cc1Br (configuration not stated),–,inactive,inactive,–,–,–,inactive,5.76% (inactive) and 26.3% (inactive),–,–,107% (inactive),–,–,–
N#CC1(c2cccc(C(=O)Nc3cc(Oc4ccc5nc(NC(=O)C6CC6)sc5n4)ccc3F)c2Cl)CC1,–,inactive,inactive,–,–,–,inactive,23.6% (inactive),–,inactive,82.7% (inactive),–,–,–
O=C(CC12CC3CC(CC(C3)C1)C2)Nc1cccc2nc(NCCNCCO)ccc12,–,inactive,inactive,–,–,–,–,11.8% (inactive) and 6.68% (inactive),inactive,–,114% (inactive),–,–,–
CC(=O)O[C@]1(C(C)=O)CC[C@H]2[C@@H]3C[C@H](C)C4=CC(=O)CC[C@]4(C)[C@H]3CC[C@@]21C,–,inactive,inactive,14.8 µM (active),18.6 µM (active),8.33 µM (active),10.5 µM (active),-7.53% (inactive) and -21% (inactive),9.34 µM (active),9.34 µM (active),–,–,–,–
O=C(NCC(=O)N1CCCC1)Nc1ccc2cnccc2c1,–,inactive,inactive,–,–,inactive,inactive,7.14% (inactive),–,inactive,109% (inactive),–,–,–
CC(=O)c1c(C)c2cnc(Nc3ccc(N4CCNCC4)cn3)nc2n(C2CCCC2)c1=O,–,–,–,20.9 µM (active),6.61 µM (active),16.6 µM (active),13.2 µM (active),46.5% (inactive) and -19.6% (inactive),16.6 µM (active),14.8 µM (active),–,10.9% [at 5.59 µM] (inactive),-7.36% [at 5.59 µM] (inactive),–
Cn1ncc(Cl)c1-c1cc(C(=O)N[C@H](CN)Cc2cccc(F)c2)sc1Cl,30.1 µM (active),inactive,inactive,–,–,–,–,–,16.6 µM (active),18.6 µM (active),–,–,–,9.34 µM (active)
